Experiments:
Settings in all cases: treatment time: 24 h
A549-ACTB-RAB5A [1] = assay: lowest phenotypically active concentration; higher = less potent
How it was run: (§1)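 Live-cell features were measured per well and normalised to solvent control wells after fifteen gene-edited A549, HepG2 and WPMY1 reporter lines had been treated for 24 h at 0.3, 1, 3 or 9 µM in four wells each. A condition was deviating when ≥3 of 4 wells sat beyond the 95th percentile of control Euclidean distances. It was reproducible when the median replicate Pearson correlation exceeded the 95th percentile of non-replicates. Phenotypic activity demanded both.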

A549-CANX-COX4 [2] = assay: as above
How it was run: as §1

A549-GM130-SQSTM1 [3] = assay: as above
How it was run: as §1

A549-TP53BP1-CLTA [4] = assay: as above
How it was run: as §1

A549-TUBA1B-RELA [5] = assay: as above
How it was run: as §1

HepG2-GM130-SQSTM1 [6] = assay: as above
How it was run: as §1

A549-ACTB-RAB5A [7] = assay: phenotypically active (imaging signature differs from DMSO and reproducible) at any of 0.3-9 uM (binary (1 = active, 0 = inactive)); higher = active
How it was run: as §1

A549-CANX-COX4 [8] = assay: as above
How it was run: as §1

A549-GM130-SQSTM1 [9] = assay: as above
How it was run: as §1

A549-TP53BP1-CLTA [10] = assay: as above
How it was run: as §1

A549-TUBA1B-RELA [11] = assay: as above
How it was run: as §1

HepG2-ACTB-RAB5A = assay: as above
How it was run: as §1

HepG2-CANX-COX4 = assay: as above
How it was run: as §1

HepG2-GM130-SQSTM1 [12] = assay: as above
How it was run: as §1

HepG2-TP53BP1-CLTA = assay: as above
How it was run: as §1

HepG2-TUBA1B-RELA = assay: as above
How it was run: as §1

WPMY1-CANX-COX4 = assay: as above
How it was run: as §1

WPMY1-GM130-SQSTM1 = assay: as above
How it was run: as §1

WPMY1-TP53BP1-CLTA = assay: as above
How it was run: as §1

WPMY1-TUBA1B-RELA = assay: as above
How it was run: as §1

CN(C)C1CCN(C(=O)c2ccc(NC(=O)Nc3ccc(-c4nc(N5CCOCC5)nc(N5CCOCC5)n4)cc3)cc2)CC1
active: phenotypically active (A549-ACTB-RAB5A [7]) 1 | phenotypically active (A549-CANX-COX4 [8]) 1 | phenotypically active (A549-GM130-SQSTM1 [9]) 1 | phenotypically active (A549-TP53BP1-CLTA [10]) 1 | phenotypically active (A549-TUBA1B-RELA [11]) 1 | phenotypically active (HepG2-ACTB-RAB5A) 1 | phenotypically active (HepG2-CANX-COX4) 1 | phenotypically active (HepG2-GM130-SQSTM1 [12]) 1 | phenotypically active (HepG2-TP53BP1-CLTA) 1 | phenotypically active (HepG2-TUBA1B-RELA) 1 | phenotypically active (WPMY1-CANX-COX4) 1 | phenotypically active (WPMY1-GM130-SQSTM1) 1 | phenotypically active (WPMY1-TP53BP1-CLTA) 1 | phenotypically active (WPMY1-TUBA1B-RELA) 1
≤ 0.3 µM: lowest phenotypically active concentration (A549-ACTB-RAB5A [1]) | lowest phenotypically active concentration (A549-CANX-COX4 [2]) | lowest phenotypically active concentration (A549-GM130-SQSTM1 [3]) | lowest phenotypically active concentration (A549-TP53BP1-CLTA [4]) | lowest phenotypically active concentration (A549-TUBA1B-RELA [5]) | lowest phenotypically active concentration (HepG2-GM130-SQSTM1 [6])

Cc1ccc([N+](=O)[O-])cc1S(=O)(=O)N(C)/N=C/c1cnc2ccc(Br)cn12
active: phenotypically active (A549-ACTB-RAB5A [7]) 1 | phenotypically active (A549-CANX-COX4 [8]) 1 | phenotypically active (A549-GM130-SQSTM1 [9]) 1 | phenotypically active (A549-TP53BP1-CLTA [10]) 1 | phenotypically active (A549-TUBA1B-RELA [11]) 1 | phenotypically active (HepG2-ACTB-RAB5A) 1 | phenotypically active (HepG2-CANX-COX4) 1 | phenotypically active (HepG2-GM130-SQSTM1 [12]) 1 | phenotypically active (HepG2-TP53BP1-CLTA) 1 | phenotypically active (HepG2-TUBA1B-RELA) 1 | phenotypically active (WPMY1-CANX-COX4) 1 | phenotypically active (WPMY1-GM130-SQSTM1) 1 | phenotypically active (WPMY1-TP53BP1-CLTA) 1 | phenotypically active (WPMY1-TUBA1B-RELA) 1
≤ 0.3 µM: lowest phenotypically active concentration (A549-ACTB-RAB5A [1]) | lowest phenotypically active concentration (A549-CANX-COX4 [2]) | lowest phenotypically active concentration (A549-GM130-SQSTM1 [3]) | lowest phenotypically active concentration (A549-TP53BP1-CLTA [4]) | lowest phenotypically active concentration (A549-TUBA1B-RELA [5]) | lowest phenotypically active concentration (HepG2-GM130-SQSTM1 [6])

O=C1Nc2ccc(F)cc2C1=C1Nc2ccccc2C1=NO [5'-Fluoroindirubinoxime]
active: phenotypically active (A549-ACTB-RAB5A [7]) 1 | phenotypically active (A549-CANX-COX4 [8]) 1 | phenotypically active (A549-GM130-SQSTM1 [9]) 1 | phenotypically active (A549-TP53BP1-CLTA [10]) 1 | phenotypically active (A549-TUBA1B-RELA [11]) 1 | phenotypically active (HepG2-ACTB-RAB5A) 1 | phenotypically active (HepG2-CANX-COX4) 1 | phenotypically active (HepG2-GM130-SQSTM1 [12]) 1 | phenotypically active (HepG2-TP53BP1-CLTA) 1 | phenotypically active (HepG2-TUBA1B-RELA) 1 | phenotypically active (WPMY1-CANX-COX4) 1 | phenotypically active (WPMY1-GM130-SQSTM1) 1 | phenotypically active (WPMY1-TP53BP1-CLTA) 1 | phenotypically active (WPMY1-TUBA1B-RELA) 1
1 µM: lowest phenotypically active concentration (A549-ACTB-RAB5A [1]) | lowest phenotypically active concentration (A549-CANX-COX4 [2]) | lowest phenotypically active concentration (A549-GM130-SQSTM1 [3]) | lowest phenotypically active concentration (A549-TP53BP1-CLTA [4]) | lowest phenotypically active concentration (A549-TUBA1B-RELA [5]) | lowest phenotypically active concentration (HepG2-GM130-SQSTM1 [6])

Nc1ncnc2c1nc(Cl)n2C1O[C@H](CO)[C@@H](O)[C@H]1O (stereo not given in full) [8-Chloroadenosine]
active: phenotypically active (A549-ACTB-RAB5A [7]) 1 | phenotypically active (A549-CANX-COX4 [8]) 1 | phenotypically active (A549-GM130-SQSTM1 [9]) 1 | phenotypically active (A549-TP53BP1-CLTA [10]) 1 | phenotypically active (A549-TUBA1B-RELA [11]) 1 | phenotypically active (HepG2-ACTB-RAB5A) 1 | phenotypically active (HepG2-CANX-COX4) 1 | phenotypically active (HepG2-GM130-SQSTM1 [12]) 1 | phenotypically active (HepG2-TP53BP1-CLTA) 1 | phenotypically active (HepG2-TUBA1B-RELA) 1 | phenotypically active (WPMY1-CANX-COX4) 1 | phenotypically active (WPMY1-GM130-SQSTM1) 1 | phenotypically active (WPMY1-TP53BP1-CLTA) 1 | phenotypically active (WPMY1-TUBA1B-RELA) 1
1 µM: lowest phenotypically active concentration (A549-ACTB-RAB5A [1]) | lowest phenotypically active concentration (A549-CANX-COX4 [2]) | lowest phenotypically active concentration (A549-GM130-SQSTM1 [3]) | lowest phenotypically active concentration (A549-TP53BP1-CLTA [4]) | lowest phenotypically active concentration (A549-TUBA1B-RELA [5]) | lowest phenotypically active concentration (HepG2-GM130-SQSTM1 [6])

O=C(CCCCSc1nc(-c2ccc(-c3ccccc3)cc2)cc(=O)[nH]1)NO
≤ 0.3 µM: lowest phenotypically active concentration (A549-ACTB-RAB5A [1]) | lowest phenotypically active concentration (A549-GM130-SQSTM1 [3]) | lowest phenotypically active concentration (A549-TP53BP1-CLTA [4]) | lowest phenotypically active concentration (A549-TUBA1B-RELA [5]) | lowest phenotypically active concentration (HepG2-GM130-SQSTM1 [6])
1 µM: lowest phenotypically active concentration (A549-CANX-COX4 [2])
active: phenotypically active (A549-ACTB-RAB5A [7]) 1 | phenotypically active (A549-CANX-COX4 [8]) 1 | phenotypically active (A549-GM130-SQSTM1 [9]) 1 | phenotypically active (A549-TP53BP1-CLTA [10]) 1 | phenotypically active (A549-TUBA1B-RELA [11]) 1 | phenotypically active (HepG2-ACTB-RAB5A) 1 | phenotypically active (HepG2-CANX-COX4) 1 | phenotypically active (HepG2-GM130-SQSTM1 [12]) 1 | phenotypically active (HepG2-TP53BP1-CLTA) 1 | phenotypically active (HepG2-TUBA1B-RELA) 1 | phenotypically active (WPMY1-CANX-COX4) 1 | phenotypically active (WPMY1-GM130-SQSTM1) 1 | phenotypically active (WPMY1-TP53BP1-CLTA) 1 | phenotypically active (WPMY1-TUBA1B-RELA) 1
